# Rows were chosen to be rich in hits. Some 9.2% of all compounds tested hit in one or more screens of this group.
# Rab9 promoter act – activators of Rab9 promoter; Huh7 Rab9 promoter-luciferase reporter, luminescence, 24 h; hit rate 2.8% among 320,000; AID 485297; Potency, µM (series often up to 9.22 µM), without a hit: top-dose activation, negative = inhibition, hits mostly activators; note: % of control where 0% means no effect; nearly all actives have a fitted effect of over 60% in size
#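 Quantitative HTS format; Huh7 Rab9-luciferase reporter cells (1500/well) receive compound 2 h post-plating, incubate 24 h at 37 °C, then get luciferase reagent for 10 min before luminescence reading.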
# FLuc modulator – firefly luciferase modulation, counter-screen for miR-21 project. Potency, µM (titrated, usually from 57.5 µM), without a hit: at the top dose activity change, negative = inhibition, hits mostly inhibitors. purified FLuc, Km substrates, luminescence inhibition. hit rate 6.9% among 360,000. AID 588342;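 note: plate controls were vehicle for no effect and reference inhibitor for full effect; nearly all actives have a fitted effect of over 55% in size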
# Target sequence (P08659 whole entry, looked up): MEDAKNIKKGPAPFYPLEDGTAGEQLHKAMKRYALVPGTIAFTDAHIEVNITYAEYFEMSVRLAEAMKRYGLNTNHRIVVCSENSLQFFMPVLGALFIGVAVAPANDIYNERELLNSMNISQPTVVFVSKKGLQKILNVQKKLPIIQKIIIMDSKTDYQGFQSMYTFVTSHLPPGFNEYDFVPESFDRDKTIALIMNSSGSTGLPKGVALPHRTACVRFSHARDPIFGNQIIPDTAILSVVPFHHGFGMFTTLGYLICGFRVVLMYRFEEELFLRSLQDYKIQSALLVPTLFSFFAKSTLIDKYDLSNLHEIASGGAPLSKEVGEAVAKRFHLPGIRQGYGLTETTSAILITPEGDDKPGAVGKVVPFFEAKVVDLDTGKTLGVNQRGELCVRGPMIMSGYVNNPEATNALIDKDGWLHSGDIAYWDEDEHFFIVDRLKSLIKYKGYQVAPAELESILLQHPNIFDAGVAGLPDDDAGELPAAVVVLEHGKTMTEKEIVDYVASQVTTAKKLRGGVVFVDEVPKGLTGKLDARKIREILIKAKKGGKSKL
#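 Purified P. pyralis luciferase (10nM final) with 10uM D-luciferin and 10uM ATP (Km levels) in 50mM Tris acetate pH 7.5, 10mM Mg acetate, 0.01% Tween-20, 0.05% BSA; qHTS 6-point titration, ~60 µM downward; luminescence read.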
# SMN2 splice up – increases expression of the SMN2 splice variant; Potency, µM (series often up to 46.1 µM), inactives show top-dose activity change, positive = activation, most hits filed as activators; HEK293 SMN2-luciferase splicing reporter, luminescence, 30-36 h; hit rate 2.8% among 210,000; note: % of control where 0% means no effect; nearly all actives have a fitted effect of over 55% in size
#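 qHTS luciferase splicing reporter: luminescence rises when SMN2 exon 7 is included in transfected HEK293 cells. Compound exposure lasted 30-36 h at 37C, with 4.5 mM final sodium butyrate as control, followed by a ONE-Glo read.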
# NPC1 prom act – NPC1 promoter activation; Huh7 NPC1 promoter luciferase reporter, 24 h; Potency, µM (doses to about 9.22 µM), without a hit: top-dose activation, usual class: activators; hit rate 2.4% among 320,000; note: % of control where 0% means no effect; nearly all actives have a fitted effect of over 60% in size
#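 Stably transfected Huh7 (NPC1 promoter→luciferase), 1500 cells/well in Opti-MEM + 10% FBS, 2 h settle, then compound 24 h at 37 °C. Luminescence after 10 min with Amplite reagent.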
# ELG1 DNA repair – ELG1-dependent DNA repair inhibition. AID 504467. HEK293T ELG1-luciferase reporter, luminescence, 16 h; DNA damage induced by 5-fluorouridine. hit rate 2.3% among 330,000. Potency, µM (titrated, usually from 46.1 µM), for the others: at the top dose activity change, negative = inhibition, usual class: inhibitors; note: % is set by controls: 0 for no effect and ±100 for the full control effect; nearly all actives have a fitted effect of over 55% in size
#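 Luminescence from the luciferase reporter, measured 30 min after ONE-Glo reagent at room temperature, was the read-out. Beforehand, 2,000 cells per well were exposed for 16 hr at 37 °C to 5-fluorouridine together with compound or vehicle.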
# ELG1 genotoxic – induces genotoxicity in HEK293T cells with luciferase-tagged ELG1; HEK293T ELG1-luciferase reporter, luminescence, 16 h; Potency, µM (top dose mostly 46 µM), for inactives: top-dose activity change, positive = activation, actives largely listed as activators; hit rate 1.3% among 330,000; note: % of control where 0% means no effect; nearly all actives have a fitted effect of over 60% in size
#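 Step 1: seed 2,000 HEK293T ELG1-luciferase cells per well. Step 2: add compound or DMSO, incubate 16 hr at 37 °C. Step 3: ONE-Glo, 30 min at room temperature, read luminescence.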
# * marks the source's active call; other numbers are inactive results; ? = inconclusive; . = not tested or not shown. Calls come from the whole dose curve; as a rule, active = well fitted curve in the direction sought with a large enough effect; inconclusive = small, poorly fitted or top-dose-only effect, or another doubt; inactive = no such curve, though single readings can be large; an effect the other way counts as inactive or inconclusive. Potency is the fitted concentration of half-maximal effect.
SMILES,Rab9 promoter act,FLuc modulator,SMN2 splice up,NPC1 prom act,ELG1 DNA repair,ELG1 genotoxic
COc1cc(OC)cc(C(=O)NNc2nc3cc4c(cc3s2)OCO4)c1,0.6%,-14.0%,-19.8%,-1.2%,12.0%,1.2%
C=CCNC(=O)c1ccc2c3n(nc2c1)-c1ccccc1CO3,?,0.675µM*,.,0.447µM*,?,?
COc1ccc(NC(=O)c2nnn(CC(=O)Nc3cc(C)cc(C)c3)c2N)c(OC)c1,.,-11.9%,7.2%,.,.,.
Cc1noc(-c2ccc(-c3noc(-c4ccc(F)cc4)n3)cc2)n1,.,-6.2%,.,.,.,.
COc1ccc(N2CC(C(=O)NC3CCCCC3)CC2=O)cc1 (centres undefined),-0.7%,0.2%,.,0.6%,?,2.3%
Cc1nc(C)c(C(=O)NCCC(c2ccccc2)c2ccccc2)o1,-10.7%,-0.4%,-86.6%,-14.7%,5.8µM*,-12.6%
COCc1ccccc1C1=CC(=O)C[C@H](c2ccc(F)cc2)C1,-5.2%,-1.1%,.,0.6%,-13.1%,5.9%
Cc1ccc2nc(NC(=O)CCNS(=O)(=O)c3cccs3)sc2c1,22.0%,12µM*,-0.8%,16.8%,?,-3.6%
Cc1onc(-c2ccccc2)c1C(=O)OCC(=O)N(CC(C)C)c1c(N)n(Cc2ccccc2)c(=O)[nH]c1=O,-0.5%,1.8%,.,-0.9%,?,-11.6%
CSc1nnc(-c2ccccc2N=Cc2c(C)[nH]n(-c3ccc4ccccc4c3)c2=O)c(=O)[nH]1,7.2%,9.53µM*,?,18.3%,?,18.8%
CCn1cc(C(=O)NCc2ccco2)c(=O)c2cc(S(=O)(=O)N3CCC(C)CC3)ccc21,-1.0%,-2.9%,-16.3%,-2.3%,10.3µM*,-7.0%
CC1CCN(c2nc3c(c(=O)n(C)c(=O)n3C)n2CCSc2ncccn2)CC1,2.2%,4.3%,-12.6%,-1.0%,0.7%,2.7%
S=C(NCc1ccccn1)Nc1ccc(Br)cc1Cl,3.16µM*,?,11.2µM*,29.2%,?,?
COc1cccc(Nc2nnc(SCc3nc4ccccc4s3)s2)c1,?,13.5µM*,-11.0%,?,?,14.8%
Cn1cnc2c(N/N=C/c3cccs3)ncnc21,1.78µM*,8.49µM*,.,3.55µM*,?,?
Cc1cccc(NC(=O)c2ccccn2)c1C,3.55µM*,?,-0.5%,?,?,16.3%
COc1cccc(NC(=O)Nc2cccn(Cc3ccccc3)c2=O)c1,0.4%,16.9µM*,-27.8%,2.7%,-23.8%,-4.5%
Cc1ccc(CONC(=O)c2ccc(Cl)cc2)cc1,?,?,.,-0.1%,?,?
Cc1ccccc1OCC(=O)Nc1cccc(S(=O)(=O)NC2=NCCCCC2)c1,1.2%,16.9µM*,.,-1.5%,-0.7%,25.9%
CCc1c(C)nc2c(Br)cccc2c1SCCC#N,-1.8%,-16.8%,-15.3%,-1.6%,-19.7%,-4.5%
Cn1c(=O)cc(SCC(=O)NCc2ccco2)c2ccccc21,-0.8%,-10.8%,.,-0.5%,13.5%,2.3%
Cc1cc(=O)[nH]c2nnc(-c3ccc(Br)cc3)n12,?,0.953µM*,.,2.82µM*,?,?
CC(=O)c1ccc(OCc2cc(=O)n3ccsc3n2)cc1,3.98µM*,?,?,?,?,?
CCN(C(=O)CN1C(=O)COc2ccc(S(=O)(=O)N3CCOCC3)cc21)c1cccc(C)c1,.,1.6%,.,.,.,.
O=C(Nc1nc2ccsc2c(=O)s1)C1CCC1,?,19µM*,.,?,?,?
SMILES,Rab9 promoter act,FLuc modulator,SMN2 splice up,NPC1 prom act,ELG1 DNA repair,ELG1 genotoxic
CC(C)Cc1ccc(/C=C/C(=O)NC2CC2)cc1,3.55µM*,4.78µM*,?,?,?,16.4µM*
CCOc1ccc(CCNC(=O)c2ccc(Nc3nc4ccccc4n4nnnc34)cc2)cc1OCC,.,-5.3%,3.4%,.,.,.
CC(=O)NNc1ncnc2c1cnn2-c1ccc(C)c(C)c1,20.2%,?,22.2%,10.7%,?,?
COc1ccc(-c2csc3ncnc(N4CCN(CCO)CC4)c23)cc1,-7.1%,-1.1%,.,4.4%,-26.6%,-3.7%
CCCC(=O)NCC(c1ccc2c(c1)OCO2)N1CCN(c2ccccc2)CC1 (centres undefined),.,-2.3%,.,.,.,.
O=C(NCCc1ccccc1)c1cccnc1,3.16µM*,?,?,?,?,13µM*
Cc1ccc(SCC(=O)Nc2cc([N+](=O)[O-])ccc2O)cc1,7.2%,16.9µM*,.,3.5%,?,-5.6%
C/C(=N\NC(=O)c1ccc(NS(=O)(=O)c2cccs2)cc1)c1ccc(C(C)(C)C)cc1,-7.1%,12µM*,?,-0.4%,?,0.1%
COCCCNc1nc2c(S(=O)(=O)c3ccccc3)nnn2c2ccc(Cl)cc12,.,-4.4%,3.8%,.,.,.
Nc1c(-c2ccc3c(c2)OCCO3)oc2ccccc2c1=O,?,9.53µM*,.,?,?,10.3µM*
Cn1ccnc1SCC(=O)c1c[nH]c2ccccc12,3.55µM*,19µM*,17.8µM*,3.98µM*,?,10.3µM*
CC1CCc2c(sc(NC(=O)c3c([N+](=O)[O-])cnn3C)c2C(N)=O)C1 (centres undefined),-4.3%,5.7%,.,-1.8%,3.3%,16.2%
COc1ccccc1NC(=O)N1CCN(c2nnc(C)c3c(C)n(-c4ccccc4)nc23)CC1,.,-2.6%,.,.,.,.
CC(C)(C)C(=O)NNC(=O)C1CC1(c1ccccc1)c1ccccc1 (centres undefined),-3.1%,1.2%,.,-2.2%,-0.3%,4.5%
O=C(Nc1ccccc1C(=O)Nc1ccncc1)c1cccc([N+](=O)[O-])c1,2.24µM*,0.0953µM*,.,2.82µM*,?,?

# Assay outcomes as filed in PubChem.
